The text below walks through data of PubChem BioAssay AID2685 (National Center for Advancing Translational Sciences (NCATS), 2010).

Among all 320,000 compounds or so, about 2,100 (0.66%) were called active. About 53% were inconclusive and are not listed. The call rests on the fitted dose curve; in most records, active means well fitted inhibition curve with a large enough effect in the signal ratio, with a control signal flat (not every such curve was filed as active); inconclusive means small, poorly fitted or top-dose-only effect, or effect the other way, or a change in a side signal; inactive means flat fitted curve, though single readings scatter; the % refers to the signal ratio. Shown is part of a subset that was picked to be rich in actives.
Potency means the concentration at half of the fitted maximal effect.

A short description of the assay: qHTS Assay for Lipid Storage Modulators in Drosophila S3 Cells.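 On cell number change: cells counted by Cell Tracker Red CMTPX staining in the red channel.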 On lipid storage change, negative = inhibition: on the % scale 0 is the no-effect control and ±100 the full control effect. To be noted: BODIPY lipid droplet fluorescence, 18-24 h, cells fed with added oleic acid; cell number change: measured here: cell count max response; series mostly up to 46.1 µM; lipid storage change, negative = inhibition: at the top concentration. Put shortly:
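Drosophila S3 cells loaded with oleic acid (400 uM, as added) and compounds at several concentrations; lipid droplets imaged by 488-nm laser-scanning cytometry, 500–530 nm intensity and object ratio to cell channel. Percent activity normalized to 20 uM Triacsin C.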
Consider `O=C(NCCCN1CCCCC1)c1ccc(CS(=O)c2ccc(F)cc2)o1` (stereo unspecified), for which the result was inactive.

As for `CC(=O)Oc1ccc(N2C(=O)[C@@H]3[C@H](C2=O)[C@H]2c4ccccc4C=NN2[C@@H]3C(C)=O)cc1`, the “lipid storage change, negative = inhibition” value was 5.49% (inactive) and the cell number change was 17.5%. In the case of `N#C/C(=C/c1cccc([N+](=O)[O-])c1)C(=O)Nc1ccccc1O`, the “lipid storage change, negative = inhibition” value was 1.09% (inactive) and the cell number change is 0.725%. As for `COc1ccc(/C=C2/SC(=O)N(CCNC(=O)C3CCCN3C(=O)c3cccs3)C2=O)cc1` (stereo unspecified), the Potency was 20.6 µM (active) and the cell number change amounted to -3.84%. As to `CC(=O)Nc1ccc(SC(C)C(=O)NC(N)=O)cc1` (stereo unspecified), the Potency is 29.1 µM (active) and the cell number change is -18.8%. On to `Cc1sc(NC(=O)c2ccco2)c(C(c2cccnc2)N2CCN(CCO)CC2)c1C` (stereo unspecified), for which the “lipid storage change, negative = inhibition” value is -3.36% (inactive) and the cell number change stood at -13.8%.

In the case of `COCCN(CC1CCCN(C2Cc3ccccc3C2)C1)C(=O)CCC(F)(F)F` (stereo unspecified), the “lipid storage change, negative = inhibition” value is -0.431% (inactive) and the cell number change stood at 20.2%.

With `CNc1nc(N)c([N+](=O)[O-])c(Nc2ccccc2OC)n1`, the “lipid storage change, negative = inhibition” value was 9.33% (inactive) and the cell number change amounted to 11.2%. As for `COc1ccc(CCNC(=O)C(=O)NCC2OCCN2S(=O)(=O)c2cccs2)cc1` (stereo unspecified), the “lipid storage change, negative = inhibition” value is 15.5% (inactive) and the cell number change turned out to be 0.232%. Consider `COc1ccc(-n2c(=S)[nH]c3cc(C(=O)Nc4ccc(OC)c(OC)c4)ccc3c2=O)cc1`, for which the outcome was inactive and the cell number change was 1.06%. With `CCN1CCN(Cc2ccc(NC(=O)c3ccc(C)c(NC(=O)N4CCNC4=O)c3)cc2C(F)(F)F)CC1`, the “lipid storage change, negative = inhibition” value was 17.8% (inactive) and the cell number change was 25.7%. Consider `Cc1cccc(OCCC(=O)NNC(=O)c2ccoc2C)c1`, for which the “lipid storage change, negative = inhibition” value was 5.46% (inactive) and the cell number change turned out to be -9.1%. Turning to `S=C1NCCOCCOCCOCCNC(=S)N2CCOCCOCCN1CCOCCOCC2`, the “lipid storage change, negative = inhibition” value was 12.4% (inactive) and the cell number change was determined as -2.24%.

Regarding `COc1ccc(OC)c(N=CC2=C(O)CC(C)(C)CC2=O)c1`, the compound was classed as inactive and the cell number change was 25.1%. Take `Cc1c(C)c2ccc(OC(C)C(=O)N3C[C@H]4C[C@@H](C3)c3cccc(=O)n3C4)c(C)c2oc1=O` (stereo partly specified): the “lipid storage change, negative = inhibition” value was -2.98% (inactive) and the cell number change is 10.4%. Regarding `COc1ccc(CCNC(=O)Cn2cccc2C(=O)c2ccccc2)c(OC)c1`, the “lipid storage change, negative = inhibition” value was 2.64% (inactive) and the cell number change was 6.75%.

Regarding `Nc1nc(CN2CCc3ccccc3C2)nc(Nc2ccccc2)n1`, the compound was called inactive.

Regarding `COc1cc2c(cc1OC)C(c1cccc([N+](=O)[O-])c1)NC(=O)C2` (stereo unspecified), the “lipid storage change, negative = inhibition” value was 11.9% (inactive) and the cell number change is -2.94%. For `O=C(C[n+]1ccccc1)N/N=C/c1cccc(Cl)c1Cl`, the “lipid storage change, negative = inhibition” value was -4.8% (inactive) and the cell number change stood at 4.15%.

Regarding `O=C(CN1C(=O)CCS(=O)(=O)c2ccccc21)Nc1cccc(F)c1`, the Potency was 23.1 µM (active) and the cell number change was found to be 3.53%. Regarding `COc1cccc(NC(=O)CN(C)C(=O)c2ccc(S(=O)(=O)Nc3ccccc3C)cc2)c1`, the “lipid storage change, negative = inhibition” value is 0.588% (inactive) and the cell number change is -4.07%. In the case of `COc1ccccc1/C=C/C(=O)OCC(=O)NCc1ccco1`, the “lipid storage change, negative = inhibition” value is 0.24% (inactive) and the cell number change was determined as 4.89%. Regarding `CCCSc1nnc(CNS(=O)(=O)c2ccc(C)cc2)n1C`, the “lipid storage change, negative = inhibition” value is 2.69% (inactive) and the cell number change was -0.463%. For `Cc1cc(=O)n2[nH]nnc2n1`, the “lipid storage change, negative = inhibition” value was -9.73% (inactive) and the cell number change was -0.264%. Regarding `CCOc1ccccc1N1C(=O)c2ccc(C(=O)Nc3cccnc3)cc2C1=O`, the outcome was inactive. With `CC(=O)Nc1ccc(OC(=O)c2cc([N+](=O)[O-])ccc2Cl)cc1`, the “lipid storage change, negative = inhibition” value was -0.987% (inactive). For the compound `CCn1nc(C)c(CN2CCCC(CO)(Cc3ccccc3)C2)c1C` (stereo unspecified), the “lipid storage change, negative = inhibition” value was -2.88% (inactive) and the cell number change was 6.82%. For `COC(=O)c1cc(OC)c(OC)cc1NCC(=O)Nc1ccc(C)cc1` the same measures were 4.61% (inactive) and -5.98%.

As to `CC(=O)Nc1ccc(Nc2nc(-c3sc(NC(C)=O)nc3C)cs2)cc1`, the Potency is 20.6 µM (active) and the cell number change is -25.9%.

For the compound `Cc1cc(=O)[nH]c(N/N=C/c2ccc(Cl)cc2Cl)n1`, the compound was called inactive and the cell number change is 3.1%.

Turning to `CCCCNC(=O)[C@]1(C)CCC[C@@]2(C)C3CC[C@@]4(C)C[C@]3(CCC21)CC4=O` (stereo partly specified), the Potency is 0.651 µM (active) and the cell number change was -24.2%.

With `COc1ccccc1N1CCN(C(=O)c2cc(C)oc2C)CC1`, the “lipid storage change, negative = inhibition” value was -0.501% (inactive) and the cell number change is 9.51%. `Cc1c(C(=O)O)sc2nc(/C=C/c3cccc(O)c3)[nH]c(=O)c12`: the “lipid storage change, negative = inhibition” value is 0.183% (inactive) and the cell number change came out at 5.19%. Consider `CCN(CC)S(=O)(=O)c1ccc(C(=O)/C=C/c2ccc(-c3ccc([N+](=O)[O-])cc3)o2)cc1`, for which the “lipid storage change, negative = inhibition” value was -2.16% (inactive) and the cell number change was 6.91%.

Regarding `O=c1cc(CO)oc(C(Nc2ccccn2)c2ccccc2Cl)c1O` (stereo unspecified), the result was inactive and the cell number change is -7.74%. `CN(C)S(=O)(=O)Nc1ccccc1F`: the “lipid storage change, negative = inhibition” value is -12.4% (inactive) and the cell number change is -0.564%. `CCOc1ccccc1C(=O)Nc1ccc2nc3n(c(=O)c2c1)CCCCC3`: the Potency is 1.64 µM (active) and the cell number change is -27.2%. The matching figures for `COc1ccc(C(C)(C)C)cc1NC(=O)c1cc(S(=O)(=O)N(C)C)ccc1N1CCCC1`: 18.4 µM (active) and -23.6%.

`Cc1cnc(C(=O)NNC(=O)c2ccc(Br)cc2)cn1`: the “lipid storage change, negative = inhibition” value was 14.5% (inactive). On to `O=C(N1CCCCC1)C12CC3CC(C1)CC(C(=O)N1CCCCC1)(C3)C2`, for which the compound was called inactive and the cell number change is 5%. Turning to `COc1ccc(NC(=O)CCC(=O)OC(C(=O)c2ccccc2)c2ccccc2)cc1` (stereo unspecified), the “lipid storage change, negative = inhibition” value was -9.84% (inactive) and the cell number change came out at -23.4%. Consider `COc1ccc(C(=O)NNC(=O)CCCCC(=O)NNC(=O)c2ccc(OC)cc2)cc1`, for which the “lipid storage change, negative = inhibition” value was -11.8% (inactive) and the cell number change is -8.93%. Turning to `O=C(NCc1ccco1)/C(=C/c1cccc(C(F)(F)F)c1)c1nc2ccccc2[nH]1`, the “lipid storage change, negative = inhibition” value was 2.93% (inactive) and the cell number change was -4.5%.

Consider `CCN(CC)S(=O)(=O)c1cc(C(=O)Nc2cccnc2Cl)ccc1Cl`, for which the call was inactive. Take `O=C(Nc1ccncc1)c1sc2ccccc2c1Cl`: the “lipid storage change, negative = inhibition” value was 0.205% (inactive) and the cell number change is 17.8%.

As for `COc1ccccc1C(=O)Nc1ccc2[nH]ncc2c1`, the outcome was inactive and the cell number change is 0.824%. Turning to `CNc1oc(C)nc1S(=O)(=O)c1ccccc1`, the Potency was 32.6 µM (active) and the cell number change was 3.59%. For the compound `COc1ccc(/C=C2\SC(=S)N(CC(=O)NC3CCS(=O)(=O)C3)C2=O)cc1` (stereo unspecified), the “lipid storage change, negative = inhibition” value was 5.31% (inactive) and the cell number change was 5.36%.

On to `O=C(Nc1ccc(Cl)c(Cl)c1)Nc1ccon1`, for which the Potency is 10 µM (active).
